In all, about 320,000 compounds went through this assay and about 2,100 (0.66%) were called active. About 53% were inconclusive and are not listed. Calls follow the shape of the dose curve; as a rule, active = well fitted inhibition curve with a large enough effect in the signal ratio, with a control signal flat (not every such curve was filed as active); inconclusive = small, poorly fitted or top-dose-only effect, or effect the other way, or a change in a side signal; inactive = flat fitted curve, though single readings scatter; the % refers to the signal ratio. Many of the other results were omitted from the sample, so actives are more common in it than they were.
Potency is read from the fitted curve at half-maximal effect.

The assay in a line: qHTS Assay for Lipid Storage Modulators in Drosophila S3 Cells.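 As to cell number change: cells counted by Cell Tracker Red CMTPX staining in the red channel.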 As to lipid storage change, negative = inhibition: % is scaled to controls: 0 for no effect and ±100 for the full control effect. Conditions: BODIPY lipid droplet fluorescence, 18-24 h, cells fed with added oleic acid; cell number change: measured here: cell count max response; series mostly up to 46.1 µM; lipid storage change, negative = inhibition: at the top concentration. In outline: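 Laser-scanning cytometry quantifies lipid droplet accumulation (500–530 nm total intensity; droplet/cell object ratio) in oleic acid-fed (400 uM added) Drosophila S3 cells treated with a concentration series. 20 uM Triacsin C defined 100% inhibition.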
A general note: qHTS replaces the single test concentration by a dilution series.
For the molecule `COc1ccc(-c2csc3ncnc(N4CCN(S(=O)(=O)c5ccc(Cl)s5)CC4)c23)cc1`, the “lipid storage change, negative = inhibition” value was 18.9% (inactive).
As to `CC(C)C(OC(=O)c1ccco1)C(=O)NC1CCCCC1` (stereo not given), the “lipid storage change, negative = inhibition” value was 4.26% (inactive) and the cell number change is 10.7%.
Regarding `CCOC(=O)[C@@H]1[C@H]2COc3ccccc3[C@@H]2N2C(=O)N(c3ccc(F)cc3)C(=O)[C@@]12C`, the molecule was classed as inactive and the cell number change is -1.5%.
On to `COc1ccc(/C=C2/C(=N)N3C(=NC2=O)Sc2cc(S(C)(=O)=O)ccc23)cc1OC`, for which the “lipid storage change, negative = inhibition” value was -5.29% (inactive) and the cell number change turned out to be 20.5%.
The like results for `Cc1ccc(C2C(C(=O)c3ccco3)=C(O)C(=O)N2c2ncccn2)cc1` (stereo not given) were, in that order, 14.9% (inactive) and 10.6%.
In the case of `CC1Cc2ccccc2N1C(=O)CSc1nnc2c(n1)[nH]c1ccccc12` (stereo not given), the “lipid storage change, negative = inhibition” value is 9.27% (inactive) and the cell number change turned out to be 3.16%.
As to `O=C(O)c1ccccc1-n1cnnn1`, the “lipid storage change, negative = inhibition” value is -27.2% (inactive) and the cell number change came to -10.9%.
Taken in the same sequence, the figures for `CCOC(=O)C1=C(N)N2C(=O)C(C)SC2=C(C(=O)OC)C1c1ccccc1OC` (stereo not given) were -49.1% (inactive) and -22.7%.
For `COc1ccc(Cl)cc1NC(=O)CN(C)C1CCCCC1`, the “lipid storage change, negative = inhibition” value is 10.9% (inactive) and the cell number change is -8.15%.
In the case of `COCc1c(C(=O)N/N=C/c2cccc3ccccc23)nnn1-c1nonc1N`, the “lipid storage change, negative = inhibition” value is 15.2% (inactive) and the cell number change is 13.5%.
As to `COc1ccc(CCNC(=O)COC(=O)c2sc(C)nc2C)cc1`, the “lipid storage change, negative = inhibition” value is -22.8% (inactive) and the cell number change stood at 13.9%.
Take `COc1ccc(C(=O)/C=C/Nc2ccc(S(=O)(=O)Nc3cc(OC)nc(OC)n3)cc2)c(OC)c1`: the Potency is 29.1 µM (active) and the cell number change was 34.2%.
With `NC(=O)c1cc(-c2csc(-c3cccnc3)n2)ccc1O`, the Potency is 25.9 µM (active) and the cell number change is 5%.
`CCC(C(=O)Nc1ccc2c(c1)OCCO2)n1c(=O)[nH]c2ccccc2c1=O` (stereo not given): the result was inactive and the cell number change was -11.6%.
On to `C/C(=N\NC(=O)c1ccc(Cl)cc1)c1cccc(NC(=O)c2cccnc2)c1`, for which the “lipid storage change, negative = inhibition” value is 12.1% (inactive) and the cell number change is 13.4%.
The like results for `O=C1CCCC2(O)C1C(c1cccc(Br)c1)NC(=O)N2Cc1ccccc1` (stereo not given) were, in that order, -9.4% (inactive) and 1.15%.
With `CN(c1ccc(C(=O)N2CCN(c3ccc(F)cc3)CC2)cc1)S(C)(=O)=O`, the outcome was inactive.
`COc1cn(-c2ccccc2)nc1C(=O)Nc1ccccc1`: the Potency was 0.92 µM (active) and the cell number change was 5.86%.
For the molecule `CS(=O)(=O)c1ccc(C(=O)Nc2ccc(N3CCOCC3)cc2)c(Cl)c1`, the “lipid storage change, negative = inhibition” value is -24.8% (inactive).
Take `CC1(C)c2[nH]c3ccccc3c2C[C@H]2C(=O)N(CCCO)CC(=O)N21`: the “lipid storage change, negative = inhibition” value was -9.62% (inactive) and the cell number change is 7.32%.
The like results for `Cc1nn(-c2ccc(F)cc2)c(C)c1CN1CCN(CCC(C)C)C(CCO)C1` (stereo not given) were, in that order, 3.51% (inactive) and 12.5%.
On to `CCC(C)c1ccccc1NC(=O)c1[nH]c(C)c(C(C)=O)c1C` (stereo not given), for which the “lipid storage change, negative = inhibition” value is -24.3% (inactive) and the cell number change is -4.58%.
`CCOC(=O)C1=C(COC(=O)CCC(=O)c2ccc(C)cc2)NC(=O)NC1C` (stereo not given): the “lipid storage change, negative = inhibition” value is 16.2% (inactive) and the cell number change was 25.4%.
With `CCC(=O)Nc1nnc(SCCOC)s1`, the call was inactive.
For the molecule `CCn1c(SCc2cc(=O)n3ccsc3n2)nc2ccccc21`, the “lipid storage change, negative = inhibition” value is 4.55% (inactive) and the cell number change is 0.881%.
Consider `CC(=O)Nc1ccc(S(=O)(=O)N2CCN(CC3CC4C=CC3C4)CC2)cc1` (stereo not given), for which the “lipid storage change, negative = inhibition” value was 4.11% (inactive) and the cell number change amounted to 5.59%.
Taken in the same sequence, the figures for `COC(=O)c1cccc(-c2ccc(/C=N/N3C(=O)C4C5C=CC(C6CC56)C4C3=O)o2)c1` (stereo not given) were -10.1% (inactive) and -7.37%.
Consider `CCOc1ccccc1C(=O)NN1C(=O)C2CCCCC2C1=O` (stereo not given), for which the “lipid storage change, negative = inhibition” value was -3.41% (inactive) and the cell number change is 2.53%.
With `Cc1ccc(-c2cccc(C3CC=CC4C3C(=O)N(Cc3ccccc3)C4c3ccc(C(F)(F)F)cc3)c2)cc1` (stereo not given), the “lipid storage change, negative = inhibition” value was 12.2% (inactive) and the cell number change is 0.818%.
On to `O=C(NCC(=O)N1CCN(c2ccccc2)CC1)c1ccco1`, for which the “lipid storage change, negative = inhibition” value is 11.3% (inactive) and the cell number change worked out at 1.29%.
With `COc1ccc(CC(NC(C)=O)C(=O)NC2CCN(C(=O)c3cccc(Cl)c3)CC2)cc1OC` (stereo not given), the “lipid storage change, negative = inhibition” value is -3.02% (inactive) and the cell number change worked out at -1.21%.
`CC1(OC(=O)C2CCCC2)C(=O)C=C2C=C(c3ccsc3)N(CCCCO)C=C2C1=O` (stereo not given): the call was inactive and the cell number change came to -2.75%.
Taken in the same sequence, the figures for `COC(=O)c1ccc(C23CC4(C2)[C@H](CN(CC2CCCCC2)[C@@H]4c2ccccc2)C3c2ccccc2)cc1` (stereo not given in full) were “inactive” and 12.7%.
Take `O=C(Nc1cccc(-n2cnnn2)c1)c1cccc(Cl)c1`: the Potency is 14.6 µM (active) and the cell number change amounted to -16%.
In the case of `Cn1c(CCN2CCN(c3ccccn3)CC2)nc2cc(NS(=O)(=O)c3ccccc3)ccc21`, the “lipid storage change, negative = inhibition” value was 8.02% (inactive) and the cell number change is 8.74%.
As to `COc1cccc(NC(=O)COc2ccc3c(c2)CCC3)c1`, the molecule was called inactive.
The same measure, in the same setting: the value for `CC(c1ccccc1)C1C(C#N)=C(N)OC2=C1C(=O)CC(C)(C)C2` (stereo not given) was “inactive”.
With `COc1ccc(CC(=O)NC2CC2)cc1OC`, the call was inactive and the cell number change is 20.4%.
For the molecule `O=C(O)c1cc(-c2ccccc2)n[nH]1`, the “lipid storage change, negative = inhibition” value is 8.55% (inactive) and the cell number change was -6.51%.
The like results for `COc1ccccc1NC(=O)CC1C(=O)Nc2ccccc2N1C(=O)c1ccccc1` (stereo not given) were, in that order, -3.67% (inactive) and 5.14%.
In the case of `Cc1ccc(-c2nc(CS(=O)CC(=O)NCCCc3ccccc3)c(C)o2)cc1` (stereo not given), the outcome was inactive and the cell number change is 13.7%.
On to `COc1ccc(/C=C2/SC(=O)N(CCNC(=O)C3CCCN3C(=O)c3cccs3)C2=O)cc1` (stereo not given), for which the Potency was 20.6 µM (active) and the cell number change amounted to -3.84%.
With `CC1(C)CC(=O)C=C(Nc2ccc(S(N)(=O)=O)cc2)C1`, the “lipid storage change, negative = inhibition” value is 0.606% (inactive) and the cell number change is 5.75%.
Turning to `Cn1c(=O)c(C(=O)NNC(=O)c2ccc(Br)cc2)c(O)c2ccccc21`, the Potency is 16.4 µM (active) and the cell number change was 12.5%.
As for `O=C(O)c1cc2ncc(-c3[nH]ncc3[N+](=O)[O-])cn2n1`, the molecule was called inactive and the cell number change was 25.8%.
Turning to `CC(C)CNC(=O)C1CC(=O)OC12CCCCC2` (stereo not given), the molecule was called inactive.
With `COC(=O)c1ccc(CN2CCC(CO)(Cc3cccc(OC)c3)CC2)cc1`, the “lipid storage change, negative = inhibition” value is 12.4% (inactive) and the cell number change was determined as 1.63%.
Taken in the same sequence, the figures for `Nc1ncc(-c2ccc([N+](=O)[O-])cc2)cn1` were 10.8% (inactive) and 12.5%.
Consider `COCCn1c(C(F)(F)F)ccc(NC(=O)c2ccccc2)c1=O`, for which the Potency was 8.2 µM (active) and the cell number change turned out to be 27.8%.
Consider `Cc1cc(C(=O)CN2C(=O)C(=O)N(C3CCCC3)C2=O)c(C)n1CCc1ccc(F)cc1`, for which the Potency was 20.6 µM (active) and the cell number change stood at -15.3%.
Turning to `O=C(Nc1cccc(S(=O)(=O)N2CCCCC2)c1)c1ccccn1`, the “lipid storage change, negative = inhibition” value is 0.112% (inactive) and the cell number change is 20.1%.
`O=C(O)CCC(=O)N1CCc2cc(S(=O)(=O)NCc3ccc(Cl)cc3)ccc21`: the “lipid storage change, negative = inhibition” value was 2.28% (inactive).
Take `CCCCn1c(CN2CCN(c3ccccc3)CC2)nc2c1c(=O)n(C)c(=O)n2C`: the Potency was 20.6 µM (active) and the cell number change was -29.7%.
In the case of `COc1cccc(NS(=O)(=O)CC23CCC(CC2=O)C3(C)C)c1` (stereo not given), the Potency was 3.66 µM (active) and the cell number change is -15%.
Turning to `CCC1CCCCN1CCCNC(=O)C1CCCN(c2nn3c(=O)cc(C)nc3s2)C1` (stereo not given), the molecule was called inactive.
For `COc1ccc([C@@H]2C[C@@H](c3ccccc3)Oc3cc(OC)c(OC)c(OC)c32)cc1`, the “lipid storage change, negative = inhibition” value is -12.6% (inactive) and the cell number change was -1.66%.
Consider `O=C(CCc1nnc2n(Cc3ccc(F)cc3)c(=O)c3ccccc3n12)N1CCN(c2ccccn2)CC1`, for which the Potency was 13 µM (active) and the cell number change was -18.8%.
Taken in the same sequence, the figures for `O=C(Nc1ccccc1N1CCCCC1)c1ccc(-c2ccc(Cl)cc2)o1` were 14.6 µM (active) and 1.36%.
In the case of `CN(CC(=O)Nc1ccccc1Cl)C(=O)Cn1nnc(-c2ccc(F)cc2)n1`, the outcome was inactive.
`Cc1cccc(NC(=O)c2c(C)cc(=O)oc2C)n1`: the Potency is 8.2 µM (active) and the cell number change was determined as -10.1%.

The values are drawn from PubChem BioAssay AID2685 (National Center for Advancing Translational Sciences (NCATS), 2010).
